ClpP mod – qHTS Assay for Activators of ClpP | ATP-dependent Clp protease proteolytic subunit (Bacillus subtilis (strain 168)), P80244 | purified B. subtilis ClpP, FRET peptide cleavage, 20 min | Potency, µM (titrated, usually from 57.5 µM), without a hit: at the highest dose activity change, negative = active | actives 1.9% (n = 340,000) | AID 651965, 2013; active means well fitted falling curve with a large enough effect; inconclusive means small, poorly fitted or top-dose-only effect; inactive means no such curve, though single readings can be large or run the other way; further: the source files actives as falling curves though it sought activators and does not explain the sign; nearly all actives have a fitted effect of over 65% in size
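Buffer: 100 mM Tris/HCl pH8, 100 mM KCl, 0.05% low protease BSA, 2.5% glycerol, 0.01% Tween-20. ClpP 10 microg/mL final; 20 min RT; delta FRET normalized to ADEP and DMSO controls.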
RORgamma inh – qHTS for inhibitors of ROR gamma transcriptional activity; Nuclear receptor ROR-gamma (Mus musculus), P51450; Potency, µM (highest dose often 53.6 µM), for inactives: at the highest dose activity change, negative = inhibition, actives largely listed as inhibitors; Drosophila S2 Gal4-RORgamma UAS-luciferase reporter, 20 h; actives 5.4% (n = 310,000); further: on the % scale 0 is the no-effect control and ±100 the full control effect; nearly all actives have a fitted effect of over 60% in size
Target sequence (P51450 whole entry, looked up, the tested form may be a part): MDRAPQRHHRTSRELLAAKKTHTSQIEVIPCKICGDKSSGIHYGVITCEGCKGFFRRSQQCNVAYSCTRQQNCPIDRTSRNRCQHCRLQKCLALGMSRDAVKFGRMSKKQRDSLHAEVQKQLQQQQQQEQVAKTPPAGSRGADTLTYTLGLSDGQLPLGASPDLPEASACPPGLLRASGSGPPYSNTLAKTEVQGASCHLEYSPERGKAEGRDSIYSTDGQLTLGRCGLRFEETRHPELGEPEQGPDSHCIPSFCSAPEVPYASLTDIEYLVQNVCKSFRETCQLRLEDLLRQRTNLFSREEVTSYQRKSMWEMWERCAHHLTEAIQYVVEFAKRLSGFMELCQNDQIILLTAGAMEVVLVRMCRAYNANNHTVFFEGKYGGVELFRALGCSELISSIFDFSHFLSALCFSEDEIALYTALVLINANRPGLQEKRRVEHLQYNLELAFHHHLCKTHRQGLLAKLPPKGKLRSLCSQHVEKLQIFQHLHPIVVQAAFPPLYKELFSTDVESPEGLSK
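Schneider cells (Drosophila), stable Gal4 DBD–ROR gamma + UAS-luc; 1 hr cmpd preincubation; Cu2+ induction 700 uM final; 20 hr ambient; luminescence.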
VP16 counter – VP16 counterscreen qHTS for inhibitors of ROR gamma transcriptional activity | Drosophila S2 Gal4-VP16 UAS-luciferase, luminescence, 20 h | Potency, µM (titrated, usually from 53.6 µM), without a hit: at the highest dose activity, negative = inhibition, usual class: inhibitors | actives 3.5% (n = 310,000) | AID 2546, 2010;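 further: Gal4-VP16 expression switched on by copper sulfate through the metallothionein promoter; on the % scale 0 is the no-effect control and ±100 the full control effect; nearly all actives have a fitted effect of over 50% in size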
Sfp inh – qHTS Assay for Inhibitors of Bacillus subtilis Sfp phosphopantetheinyl transferase (PPTase); 4'-phosphopantetheinyl transferase ffp (Bacillus subtilis), Q9F4F7; Biochemical Sfp PPTase activity, qHTS; Potency, µM, inactives show largest response in the series, negative = inhibition, most hits filed as inhibitors; actives 3.5% (n = 310,000);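 further: the enzyme is Sfp with the accession as filed and its product quenches rhodamine fluorescence; 0% = enzyme reaction without inhibitor and -100% = no enzyme wells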
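Reaction rates are the 30-min fluorescence difference (ex 525, em 598 nm) in wells containing 15 nM Sfp, 5 uM rhodamine-CoA and 12.5 uM BHQ-2-YbbR at pH 7.6 with 10 mM MgCl2.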
Epigenetic reg – Quantitative High-Throughput Screen for Regulators of Epigenetic Control; murine LDR cells, GFP reporter derepression, 30 h; Potency, µM (top dose mostly 53.9 µM), for the others: top-dose GFP activation, hits mostly activators; actives 0.2% (n = 280,000); AID 1865, 2009; further: % of control where 0% means no effect; nearly all actives have a fitted effect of over 60% in size
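In this reporter-derepression format, murine cells bearing a silenced integrated CMV-GFP locus incubate with test compound (30 h, 37 C), then are washed and imaged; fluorescent objects of 20–120 um count as induced cells.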
PINK1 modulator – A Quantitative High throughput Screen to Identify Chemical Modulators of PINK1 Expression | actives 0.2% (n = 410,000) | PINK1 immunofluorescence, high-content cytometry, 24 h | AID 624263, 2012 | Potency, µM (titrated, usually from 76.6 µM), for inactives: top-dose activation (PINK1 increase), actives largely listed as activators; active means well fitted activation curve with a large enough effect; inconclusive means small, poorly fitted or top-dose-only effect; cell line not stated here; further: % of control where 0% means no effect; nearly all actives have a fitted effect of over 65% in size
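Compound titrations (5 concentrations, 24 h) on a stable cell line; DMSO and CCCP controls. Endpoint: fixed-cell PINK1 immunofluorescence with mitochondrial, cell and nuclear markers, scanned by microplate cytometer.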
ClpP inh valid – qHTS Assay for Activators of ClpP: Hit Validation of Inhibitors; purified B. subtilis ClpP, FRET-FV substrate cleavage, 20 min; Potency, µM (highest dose often 57.5 µM), inactives show top-dose activity change, negative = inhibition, actives largely listed as inhibitors; shares compounds with ClpP mod; actives 40% (n = 470); AID 743245, 2014; further: on the % scale 0 is the no-effect control and ±100 the full control effect; nearly all actives have a fitted effect of over 70% in size
* marks the source's active call; other numbers are inactive results; ? = inconclusive; nt = no result shown; [ ] = remark or other dose. Hits are enriched below; roughly 8.1% of the tested compounds scored in any of these assays. Unless noted, the call rests on the fitted dose curve; in most records, active means well fitted curve in the direction sought with a large enough effect; inconclusive means small, poorly fitted or top-dose-only effect, or another doubt; inactive means no such curve, though single readings can be large; an effect the other way counts as inactive or inconclusive. Potency means the concentration at half of the fitted maximal effect.

SMILES	ClpP mod	RORgamma inh	VP16 counter	Sfp inh	Epigenetic reg	PINK1 modulator	ClpP inh valid
OC[C@H]1OC(O)[C@@H](O)[C@@H](O)[C@H]1O (stereo partly drawn)	nt	19%	-1%	-9%	nt	nt	nt
O=C(NCCc1ccccc1)C1Cc2c(-c3ccccc3)ccnc2O1 (stereo not drawn)	?	nt	nt	nt	nt	8%	-2%
O=C(CNC(=O)c1cccc(F)c1)NC1CC1	3.5µM*	nt	nt	nt	nt	-1%	-1%
Cc1c2c(nc3c(C(=O)NC4CCCC4)cnn13)CCCC2	7.1µM*	-4%	-8%	1%	1%	9%[38.3 µM]	22µM*
C=CCn1c(N)c(C(=O)OCCC)c2nc3ccccc3nc21	?	-14%	1%	-5%	-2%	2%	nt
O=C(NC1=NCCS1)c1ccccc1Cl	nt	-1%	2%	8%	nt	4%	nt
CCCNC1=C(N(C(C)=O)c2cccc(F)c2)C(=O)c2ccccc2C1=O	1%	?	?	19%	-1%	-1%	nt
O=C(O)c1ccccc1NC(c1ccccc1)c1ccc2cccnc2c1O (stereo not drawn)	150%	nt	nt	nt	nt	-1%	?
COc1ccccc1NC(=O)c1ccc(COc2ccc3c(c2)CCC3)cc1	219%	-1%	-19%	?	-1%	0%	-19%
CN(C)c1ccc(/C=C/c2ccc3ncccc3c2)cc1	4%	nt	nt	nt	nt	1%	nt
COc1ccc(NC(=O)c2nc[nH]c2C(=O)Nc2ccccc2C)cc1	72%	3.2µM*	8.9µM*	12%	3%	11%	-12%
O=C(Nc1ccccc1)c1cccc(C(=O)Nc2ccccc2)n1	68%	-6%	-2%	17%	nt	12%	24µM*
CCOc1ccc(/C=C/c2nc3ccccc3n2S(=O)(=O)c2cccc(Cl)c2)cc1	4%	nt	nt	nt	0%	1%	nt
CCOC(=O)c1c(C)oc2nc(C)nc(N3CCN(c4ccccc4F)CC3)c12	2%	nt	nt	nt	-1%	-1%	nt
Cc1cccc2c(=O)cc(C(F)(F)F)[nH]c12	nt	?	?	8%	1%	?	nt
Cc1ccc(/C=C/c2nc3ccccc3n2S(=O)(=O)c2cccc(Cl)c2)cc1	10µM*	nt	nt	nt	-1%	-1%	?
Cc1ccc2[nH]c3c(c2c1)CCc1cn[nH]c1-3	2.8µM*	3%	?	10%	-5%	-5%[38.3 µM]	24µM*
Nc1ncnc2c1ncn2[C@@H]1O[C@H](COP(=O)(O)OP(=O)(O)OP(=O)(O)O)[C@@H](O)[C@H]1O	-2%	12%[10 µM]	6%	5%	0%	1%	nt
CC(=O)Nc1cccc(NC(C)=O)n1	-3%	0%	0%	8%	0%	-1%	nt
O=C1/C(=C/c2ccccc2Cl)SC(=S)N1CCC(=O)N1CCCCC1CCO (stereo not drawn)	-2%	-35%	-3%	-19%	nt	2%	nt
CCc1ccc2[nH]c(C(=O)Nc3ccc(C)c(F)c3)cc2c1	23%	0%	7%	11%	nt	0%	6%
CCCCCc1cc(=O)oc2c(C(CCN3CCCC3)c3ccc(N(C)C)cc3)c(OC)cc(OC)c12 (stereo not drawn)	90%	?	-17%	79µM*	5%	-1%	20%
Clc1ccc2nc3ccccn3c2c1	2.5µM*	?	19%	16%	4%	-4%	?
